Screen size: about 16,000 compounds; about 4,000 (25%) were called active. About 26% were inconclusive and are not listed. Only a sample is shown. Unmarked numbers belong to inactive results. Calls follow the shape of the dose curve; as a rule, active = well fitted curve in the direction sought with a large enough effect; inconclusive = small, poorly fitted or top-dose-only effect, or effect the other way; inactive = no such curve, though single readings can be large or run the other way.
biological target: Cytochrome P450 2C9 (Homo sapiens) (UniProt P11712); assay: Cytochrome panel assay with activity outcomes; conditions: recombinant CYP, pro-luciferin dealkylation, luminescence, p450-cyp2c9; series mostly up to 57.1 µM; activity, negative = inhibition: at the top concentration
% is scaled to controls: 0 for no effect and ±100 for the full control effect.

Cytochrome P450 2C9 (Homo sapiens), sequence (P11712 whole entry, looked up): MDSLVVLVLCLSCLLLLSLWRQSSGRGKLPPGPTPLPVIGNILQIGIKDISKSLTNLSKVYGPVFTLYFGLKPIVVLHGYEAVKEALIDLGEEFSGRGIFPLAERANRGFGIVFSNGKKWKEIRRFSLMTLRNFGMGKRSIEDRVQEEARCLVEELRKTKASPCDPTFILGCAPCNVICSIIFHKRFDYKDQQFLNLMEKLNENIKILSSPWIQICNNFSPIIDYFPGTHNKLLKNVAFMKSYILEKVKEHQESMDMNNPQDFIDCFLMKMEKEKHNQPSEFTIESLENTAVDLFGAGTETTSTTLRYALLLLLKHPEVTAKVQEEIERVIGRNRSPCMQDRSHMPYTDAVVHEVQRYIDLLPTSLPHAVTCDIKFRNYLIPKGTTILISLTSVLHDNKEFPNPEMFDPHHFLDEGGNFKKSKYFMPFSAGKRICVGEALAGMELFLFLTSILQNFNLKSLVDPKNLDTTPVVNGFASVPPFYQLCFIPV

Compound | activity, negative = inhibition | AC50
CC[N+](CC)(CC)CC(=O)Nc1c(C)cccc1C | 9.55% | –
FC(F)(F)c1ccccc1-c1nc(NCc2cccs2)c2ccccc2n1 | -25.9% [at 2.29 µM] | –
C[C@H](N)C1CCC(C(=O)Nc2ccncc2)CC1 (stereo partly specified) | -14.4% | –
Cc1ccc(-n2nc(C)c3c2OC(N)=C(C#N)C3c2ccco2)cc1 (stereo unspecified) | – | 6.31 µM (active)
COc1ccc(S(=O)(=O)N2CCN(CC(=O)Nc3cc(OC)cc(OC)c3)CC2)cc1 | 19.8% | –
COC(=O)[C@@H]1O[C@@H](SCCN)[C@@H](O)[C@H](O)[C@H]1O | 15% [at 11.4 µM] | –
CC(C)OP(=O)(OC(C)C)C(NC(=O)c1ccc(Br)cc1)c1ccccc1 (stereo unspecified) | – | 10 µM (active)
Cn1c(=O)c2[nH]c(CCCCC(=O)O)nc2n(C)c1=O | -3.07% [at 11.4 µM] | –
Cc1cc(Cl)nc(NC(=O)CSc2ccc(Cl)cc2)n1 | -1.09% [at 11.4 µM] | –
CCNc1ncc2nc(-c3ccccc3)c(=O)n(CCC#N)c2n1 | 11.2% | –
Cc1noc(C)c1C(=O)N1CCC2(CC1)CCN(c1ccncc1)CC2 | – | 10 µM (active)
Cc1nnc(-c2cccc(Br)c2)c2cn(-c3ccc(Br)cc3)nc12 | – | 2 µM (active)
CC(NC(=O)C1(C)CC1(Br)Br)C(C)(C)C (stereo unspecified) | – | 31.6 µM (active)
O=C1SC(c2ccccc2)=C/C1=C\N1CCCCC1 | – | 11.2 µM (active)
O=C1CC(c2ccccc2)Cc2nc(N3CCc4ccccc4C3)ncc21 (stereo unspecified) | – | 4.47 µM (active)
CCCn1cnc2c(SCC(=O)O)nc(N)nc21 | 3.25% [at 11.4 µM] | –
O=C(COc1ccc(-c2ccccc2)cc1)N/N=C/c1ccccc1Br | – | 4.47 µM (active)
C=CC1=C(C)C2=Cc3c(C=C)c(C)c4[n]3[Sn+2][n]3c(c(C)c(CCC(=O)O)c3=CC3=NC(=C4)C(C)=C3CCC(=O)O)=CC1=N2 | -7.28% | –
CCOC(=O)C1=C(c2ccccc2)OC(N)=C(C#N)C1c1ccc(Cl)s1 (stereo unspecified) | 3.95% | –
CC(C)(C)c1ccccc1OCCN1CCCC1 | 8.57% | –
c1cncc(-c2cc(-n3ccnc3)ncn2)c1 | 12.2% [at 2.29 µM] | –
Nc1ccc(C(=O)C[C@H](N)C(=O)O)cc1O | -13.6% [at 11.4 µM] | –
COC(=O)C(Cc1c[nH]c2ccccc12)NC(=O)C(C)C (stereo unspecified) | -33.5% | –

Compound | activity, negative = inhibition | AC50
Cc1cccc(NC(=O)Cn2c(=O)oc3ccccc32)c1 | -13.7% | –
Cc1c(CCO)c(=O)n(-c2ccccc2)n1S(=O)(=O)c1c(Cl)cc(Cl)cc1Cl | – | 5.01 µM (active)
Cc1nc2nc(C)c(CCC(=O)NCCCN3CCN(c4cccc(Cl)c4)CC3)c(C)n2n1 | -19.6% | –
CCOC(=O)c1cnc2c(cnn2C)c1NCCCN(C)C | -2.53% | –
CCOC(=O)CC(NC(=O)c1cccs1)c1ccc(OCC)cc1 (stereo unspecified) | – | 3.55 µM (active)
N#Cc1c(NC(=O)CCC(=O)O)ccc2ccccc12 | -7.5% [at 11.4 µM] | –
COc1ccc(COC(=O)N/N=C2/C[C@@H](O)[C@@H](O)[C@@H]3[C@H]4C(=O)N(c5ccc(F)cc5F)C(=O)[C@@H]4CC[C@@H]23)cc1 | -15.8% [at 11.4 µM] | –
CN(C)CC[C@H](c1ccc(Cl)cc1)c1ccccn1 | 17.3% | –
N[C@@H](Cc1cccc([N+](=O)[O-])c1)C(=O)O | 16.8% [at 11.4 µM] | –
CC1CCCC(NC(=O)C2CCN(S(=O)(=O)N3CCOCC3)CC2)C1C (stereo unspecified) | -4.6% | –
COc1ccc(-c2cc(C3CCN(c4cc(Cl)nc(N)n4)CC3)[nH]n2)cc1 | – | 14.1 µM (active)
NC1=N[C@H](c2ccc(Cl)cc2)N(c2ccc(S(=O)(=O)Nc3ncccn3)cc2)C(N)=N1 | 14.6% [at 11.4 µM] | –
Cc1cnc(CNc2ncncc2-c2ccccc2CN(C)C)cn1 | 20.8% [at 2.29 µM] | –
CCOC(OCC)P(=O)(O)CCCNCc1ccc(Cl)c(Cl)c1 | 6.63% | –
O=C1N/C(=C\c2ccc(N3CCOCC3)c(F)c2)C(=O)N1Cc1ccccc1 | – | inactive
CCCCNC(=O)NC1C(NC(=O)NCCCC)N(C)C(=O)N1C (stereo unspecified) | -17% | –
CC1CCN(c2ccccc2NC(=S)NC(=O)c2cccs2)CC1 | – | 5.01 µM (active)
Cc1ccc(S(=O)(=O)NC(=O)OC23COCN2COC3)cc1 | -0.0498% [at 11.4 µM] | –
CC(=O)OCC(=O)[C@@]1(O)CC[C@@H]2[C@H]3CCC4=CC(=O)CC[C@]4(C)[C@]3(F)[C@@H](O)C[C@@]21C | -3.55% [at 25.6 µM] | –
O=S(=O)(N/N=C\C=C\c1ccccc1)c1ccc(Br)cc1 | – | 0.501 µM (active)
COC(=O)c1ccc(C23CC2(C(NP(=O)(c2ccccc2)c2ccccc2)c2ccccc2)C3)cc1 (stereo unspecified) | – | 10 µM (active)
O=C1CCCc2ccccc2N1Cc1ccccc1Cl | – | 10 µM (active)
COC(=O)[C@@]1(Cc2ccc(F)cc2)[C@H]2c3cc(C(=O)N4CCCC4)n(Cc4ccc(Cl)c(C(F)(F)F)c4)c3C[C@H]2CN1C(=O)c1ccccc1 | – | 12.6 µM (active)
